# Compound activity as filed in PubChem BioAssay.
# Cy5 interf NS3h – enhances or quenches Cy5 fluorescence in NS3h assay | Cy5-dT15 DNA with NS3h, fluorescence interference; actives lie on both sides; signal over control mean, under 1 quenches | 16,000 tested, 6% active | fluorescence interference ratio at 100 µM;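 active means compound fluorescence over control fluorescence at most 0.8, a quencher, or at least a set upper limit, an enhancer; inactive means ratio between 0.8 and the set upper limit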
# HCV NS3h FP – blocks HCV NS3 helicase binding to DNA | NS3h Cy5-dT15 DNA binding, fluorescence polarization | 16,000 tested, 1.6% active | inhibition, % at 100 µM;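 active means inhibition above the average over every tested compound plus 3 SD, cut at about 40% in these data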
# Numbers without * were called inactive. The list is not random: actives were taken first. Their share in the collection is about 6.8%.
SMILES,Cy5 interf NS3h,HCV NS3h FP
Cc1cc(C)c(NC(=O)c2ccc([N+](=O)[O-])c(C)c2)c(C)c1,1.11,8.2
CCOc1c(Br)cc(/C=C(\C#N)c2nn(CCO)c(N)c2C#N)cc1OC,0.792*,-24.7
Cc1ccnc(NC(=O)COc2ccc(C)c(C)c2)c1,1.07,19.9
CCOc1cccc(C(=O)Nc2ccccc2C(=O)O)c1,1.02,4.3
C=CCOc1ccc(/C=C2\SC(=S)N(c3ccc([N+](=O)[O-])cc3)C2=O)cc1OC,1.01,4.0
O=C(Nc1cccc(C(F)(F)F)c1)c1cnn2c(C(F)(F)F)cc(-c3cccs3)nc12,0.661*,7.7
Cc1ccc(C(=O)N/C(=C\c2cccc([N+](=O)[O-])c2)C(=O)Nc2ccc(C)cc2C)cc1,1.29*,6.3
O=C1C=CC(=O)N1c1ccc(SC(F)F)cc1,0.993,19.9
Cc1ccc(NC(=O)c2ccc(-c3cccc(Cl)c3)o2)c([N+](=O)[O-])c1,0.995,1.3
O=C(c1cc(Cl)ccc1Cl)N1CCOCC1,1.11,6.3
COc1ccc(NC(=O)CSc2nc3ccc(N4C(=O)c5ccccc5C4=O)cc3s2)c([N+](=O)[O-])c1,0.733*,14.1
Cc1cccc(N(CC(O)CN(Cc2ccccc2)Cc2ccccc2)S(=O)(=O)c2ccccc2)c1 (centres undefined),0.705*,20.7
O=C(NCCOc1ccc(F)cc1)c1ccccc1-c1ccccc1,0.687*,23.5
C=CCNC(=O)CN(c1ccc(OC)cc1)S(=O)(=O)c1ccc(C)cc1,0.991,5.0
O=C(Cc1ccccc1)NC(c1ccccc1)c1c(O)ccc2ccccc12 (centres undefined),0.978,14.1
CCOc1ccccc1/C=C1/C(=O)NN(c2ccc(C)c(Cl)c2)C1=O,0.742*,14.0
O=C(NC(=C(Cl)Cl)S(=O)(=O)c1ccc(Cl)cc1)c1ccccc1,0.788*,1.7
CN(C)c1ccc(C(=O)N2CCN(c3ccc(F)cc3)CC2)cc1,0.75*,8.7
O=C(Nc1cccnc1)c1cccc(Cl)c1Cl,0.72*,13.2
C/C(=N/N=C1\NC(=O)C(CC(=O)Nc2ccccc2)S1)c1ccc(O)cc1O (centres undefined),1.01,2.2
CC(C)c1ccc(C(=O)Nc2ccc(Cl)cn2)cc1,1.05,1.5
CC(=O)CCc1c(C)[nH]c2c(C)cccc2c1=O,1.07,-7.1
O=C(O)c1ccc2c(c1)C(=O)N(c1ccc(-c3nc4cc(N5C(=O)c6ccc(C(=O)O)cc6C5=O)ccc4[nH]3)cc1)C2=O,0.651*,10.5
COc1cccc(C(=O)Nc2ccc3oc(-c4ccc(F)cc4Cl)nc3c2)c1,1.07,-16.2
CCOC(=O)c1ccc(-c2ccc(/C=C3/C(=O)NC(=O)N(c4ccccc4)C3=O)o2)cc1,0.918,24.0
SMILES,Cy5 interf NS3h,HCV NS3h FP
CCN1C(=O)/C(=C\c2cccc(OCCOCCOc3ccc(C)cc3)c2)SC1=S,1.05,11.7
CCOC(=O)C1=C(O)/C(=C/c2cccc(Br)c2)SC1=Nc1ccccc1,0.663*,18.0
COc1ccc(-c2nnc(Nc3ccc(C)cc3)c3ccccc23)cc1,0.888,16.5
COc1ccccc1N1CCN(C(=O)c2c(Cl)cccc2Cl)CC1,1.03,1.8
CCOc1ccccc1NC(=O)C(=O)NCc1ccncc1,0.916,5.2
CCOC(=O)c1c(-c2ccccc2)oc2cc(Br)c(OC(=O)CC)cc12,0.952,9.7
CC(C)(C)C(=O)/C=C(/O)C(=O)NCc1ccccc1,0.853,6.3
O=C(/C=C/c1ccc(-c2cccc(Cl)c2)o1)c1ccco1,0.977,5.8
O=C(CSCC(=O)Nc1ccccc1)NCc1ccccc1,1.13,6.9
CC12CC3(C)CC(C)(C1)CC(C(=O)NN)(C2)C3,1.05,1.3
COc1ccc(Br)cc1/C=N\n1cnnc1,0.97,2.9
O=S(=O)(c1ccccc1C(O)(c1ccccc1)c1ccccc1)c1ccccc1C(O)(c1ccccc1)c1ccccc1,0.765*,5.9
CCC1=NN2C(=N)/C(=C/c3ccc(-c4ccc([N+](=O)[O-])cc4OC)o3)C(=O)N=C2S1,1.24*,9.1
O=C1CC(Sc2ncn[nH]2)C(=O)N1c1cc(Cl)ccc1Cl (centres undefined),1.02,5.6
CC1=C(C(=O)Nc2ccc(Br)cc2)C(c2ccccc2F)NC(=S)N1 (centres undefined),1.01,5.4
O=C(Nc1cccc(O)c1)/C(=C/c1cccc([N+](=O)[O-])c1)NC(=O)c1ccccc1,0.889,10.2
COc1ccc(-c2cn3ccccc3n2)cc1Br,0.79*,10.6
Cc1c(Br)c(C(F)(F)F)nn1CC(=O)Nc1cc(C(F)(F)F)ccc1Cl,1.04,0.0
Cc1cccc(OCC(=O)O/N=C(/N)Cc2ccc(Cl)cc2)c1,1.02,11.5
O=C(Cc1ccc(Cl)cc1)Nc1ccc(Cl)cn1,0.868,9.5
CCOc1ccc2c(c1)-c1c(ssc1=S)C(C)(C)N2C(=O)CSc1nnc(N)s1,1.06,3.7
O=C(/C=C/c1ccccc1)Nc1ccc([N+](=O)[O-])cc1,0.917,40.3
C/C(=N/N=C1\NC(=O)C(CC(=O)Nc2ccccc2C)S1)c1ccco1 (centres undefined),1.11,9.1
CCOC(=O)CNC(=O)c1ccc(OC)cc1,0.709*,4.0
CC1CCN(Cc2c(O)ccc3ccccc23)CC1,1,0.4
SMILES,Cy5 interf NS3h,HCV NS3h FP
CC(=O)Nc1ccc(S(=O)(=O)NNC(=O)c2ccccc2Cl)cc1,0.746*,15.0
COc1ccc2oc(=O)c(C(=O)Nc3ccc(C(C)=O)cc3)cc2c1,0.933,6.0
COc1ccc(C2CC(C(F)(F)F)n3ncc(C(=O)N(C)Cc4ccccc4)c3N2)cc1OC (centres undefined),0.598*,27.6
O=C(Nc1ccc(Cl)c(Cl)c1)C1C(c2ccccc2)C1(Cl)Cl (centres undefined),0.979,6.6
O=C(c1cc(Cl)ccc1Cl)N1CCN(c2ccccc2)CC1,0.611*,5.0
CC(C)CNC(=O)c1cccc(NC(=O)CN2C(=O)c3ccccc3C2=O)c1,1.03,21.3
CC(C)N1C(=O)/C(=C\c2ccc(F)cc2)SC1=S,0.953,1.4
CCOc1ccc(S(=O)(=O)n2ccnc2C(C)C)c2ccccc12,0.916,5.2
C#Cc1cccc(N2C(=O)c3ccc(C(=O)O)cc3C2=O)c1,0.98,12.0
CCOC(=O)C1=C(C)N=c2s/c(=C\c3ccc([N+](=O)[O-])o3)c(=O)n2C1c1ccc(OCC)cc1 (centres undefined),0.865,-6.5
O=C(c1cccc(N2C(=O)C3C4C=CC(C4)C3C2=O)c1)c1cccc(N2C(=O)C3C4C=CC(C4)C3C2=O)c1 (centres undefined),1.06,43.0*
Cc1cc(NC(=O)c2cccc(Br)c2)ccc1-c1cc2ccccc2oc1=O,0.898,-4.8
CCOC(=O)c1c(NC(=O)Cn2nc(C(F)(F)F)cc2C)sc2c1CCC(C)C2 (centres undefined),0.976,5.6
Cc1cccc(-c2nc3cc(NC(=S)NC(=O)c4ccco4)ccc3o2)c1,0.996,-1.6
CN(C)c1cccc(C(=O)NC2CCCCCC2)c1,1.09,8.2
CC(=O)NC(c1ccc(C)cc1)c1c(OC(C)=O)ccc2ccccc12 (centres undefined),0.956,5.0
O=C1NC(=S)N/C1=C/c1ccc(O)c(Cl)c1,0.984,-3.9
Clc1ccc(-c2ccc(/C=N/n3cnnc3)o2)c(Cl)c1,0.71*,-9.3
Cc1ccc(S(=O)(=O)N(CC(O)CN(CC(C)C)CC(C)C)c2cccc(C)c2)cc1 (centres undefined),0.772*,11.5
